This is part of a sample that, as a whole, favours compounds with a hit. Of some 83,000 tested, about 20% had one in any assay.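 Percent growth is the endpoint: 0 to 100 indicates growth inhibition (40 means 60% inhibition), 0 means no net growth, and negative values indicate cell death.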 Unmarked numbers belong to inactive results. Active and inactive are the calls of the source. The calls were made as follows: active = growth percent below 10; inactive = the rest.
Columns and labels:
Assay in all cases: NCI-60 one-dose screen, 48 h (100 = growth as untreated, 0 = no growth, -100 = all killed)
Settings in all cases: 10 µM unless noted
NCI-H23 lung = test system: NCI-H23 lung
NCI-H226 lung = test system: NCI-H226 lung
NCI-H322M lung = test system: NCI-H322M lung
HOP-62 NSCLC = test system: HOP-62 NSCLC
NCI-H460 lung = test system: NCI-H460 lung
NCI-H522 lung = test system: NCI-H522 lung
A549/ATCC NSCLC = test system: A549/ATCC NSCLC
786-0 renal = test system: 786-0 renal
COLO 205 colon = test system: COLO 205 colon
DU-145 prostate = test system: DU-145 prostate
MALME-3M melanoma = test system: MALME-3M melanoma
MDA-MB-231 breast = test system: MDA-MB-231 breast
RXF 393 renal = test system: RXF 393 renal
SF-268 CNS = test system: SF-268 CNS
SF-295 CNS = test system: SF-295 CNS
SF-539 CNS = test system: SF-539 CNS
UACC-257 melanoma = test system: UACC-257 melanoma
M14 melanoma = test system: M14 melanoma
K-562 leukemia = test system: K-562 leukemia
HOP-92 NSCLC = test system: HOP-92 NSCLC

SMILES | growth (NCI-H23 lung) [%] | growth (NCI-H226 lung) [%] | growth (NCI-H322M lung) [%] | growth (HOP-62 NSCLC) [%] | growth (NCI-H460 lung) | growth (NCI-H522 lung) | growth (A549/ATCC NSCLC) [%] | growth (786-0 renal) [%] | growth (COLO 205 colon) | growth (DU-145 prostate) [%] | growth (MALME-3M melanoma) [%] | growth (MDA-MB-231 breast) [%] | growth (RXF 393 renal) | growth (SF-268 CNS) [%] | growth (SF-295 CNS) | growth (SF-539 CNS) [%] | growth (UACC-257 melanoma) | growth (M14 melanoma) | growth (K-562 leukemia) [%] | growth (HOP-92 NSCLC) [%]
Cc1nc2ccc(Cl)cn2c1-c1nnc(SCc2ccc([N+](=O)[O-])cc2)o1 | 55.9 | 56.4 | 63.6 | 49.6 | 49.5% | 45.8% | 66.8 | 62.5 | 105% | 67.9 | 31.6 | 41.4 | -5.38% (active) | 46.1 | 74.6% | 20.8 | 61.3% | 70.3% |  | 
N#CC1=C(/N=C/c2ccccc2)Oc2c(ccc3ccccc23)C1c1ccc([N+](=O)[O-])cc1 (stereo not drawn) | 80.2 | 65.3 | 93.8 | 89.1 | 95.2% | 86.2% | 101 | 102 | 109% | 96 | 96.6 | 72.7 | 98.2% | 89.2 | 98.5% | 95.1 | 97.1% | 102% | 90.7 | 
COc1ccc(C(=O)c2nc3ccccc3n2CC(=O)c2ccc(Cl)cc2)cc1 | 30.9 | 37.5 | 84.8 | 42.4 | 68.7% | -22.3% (active) | 81.4 | 34.7 | 111% | 35.2 | 46 | 35.6 | 27.8% | 41.7 | 10.2% | 16.4 | 37.4% | 7.42% (active) |  | 
Cn1c(N2NC(=O)C(N=Nc3ccc(S(N)(=O)=O)cc3)C2=O)nc(-c2ccco2)c(C#N)c1=O (stereo not drawn) | 70 | 94.9 | 107 | 96.4 | 103% | -40.5% (active) | 109 | 100 | 77.1% | 95.7 | 74.7 | 93.8 | -3.8% (active) | 98.8 | 123% | 96.7 | 88.7% | 91.9% |  | 
CCCCCCCCO/N=C\c1c2c(O)c3c(O)c(C)c4c(c3c1O)C(=O)C(C)(O/C=C\C(OC)C(C)C(OC(C)=O)C(C)C(O)C(C)C(O)C(C)/C=C\C=C(\C)C(=O)N2)O4 (stereo not drawn) | 22.2 | 28 | 45.9 | 36 | 3.79% (active) | 5.64% (active) | 17.4 | 27.9 | 4.9% (active) | 32.9 | 40.7 | 12.7 | 38.7% | 43.1 | 4.44% (active) | 42.9 | 8.62% (active) |  | 16.7 | 
CC(=O)[C@@H]1CC[C@]2(CO)CC[C@]3(C)[C@H](CC[C@@H]4[C@@]5(C)CCCNC(C)(C)[C@@H]5CC[C@]43C)[C@@H]12 | 94.6 | 107 | 88.8 | 111 | 100% | 91.6% | 112 | 93.6 | 106% | 101 | 92.9 | 107 | 104% | 91.2 | 105% | 105 | 123% | 93.6% |  | 
CN1[C@@H]2CC[C@H]1/C(=C\c1ccccc1)C(=O)/C2=C/c1ccccc1 | 29.7 | 45.8 | 51.2 | 95.8 | 13.8% | 48.2% |  | 45.3 | 12.9% | 14.1 | 72.8 | 47.6 | 43.4% | 38.3 | 32.8% | 43.1 | 42.8% | 43.4% |  | 84.3
CC/C(=C\c1ccc(OC)cc1)C(=O)c1ccc(OC)cc1 | 86.4 | 93.7 | 92.5 | 86.8 | 102% | 74.3% | 123 | 97.3 | 121% | 105 | 114 | 96.4 | 126% | 101 | 76.5% | 96.5 | 101% | 102% |  | 
Oc1cccc(CCc2ccc(Oc3cc(CCc4cccc(O)c4)cc(O)c3O)cc2)c1 | 89 | 84.4 | 81.8 | 92.5 | 66.4% | -8.62% (active) | 83 | 92.8 | 111% | 88.8 | 110 | 72.8 | 81% | 51.7 | 96.7% | 73.9 | 95.6% | 81.2% |  | 

— PubChem BioAssay (NCI)
